This note sets out measurements from paper PMC4336329 (PLoS ONE, 2015).

Hit rate of the full screen: of about 310,000 compounds, about 2,200 (0.71%) showed an effect of 50% or more. The effect is printed as a negative number. Shown is part of a subset that was picked to be rich in strong results.

Chain of human ether-à-go-go-related gene (hERG) potassium channel (Q12809 whole entry, looked up): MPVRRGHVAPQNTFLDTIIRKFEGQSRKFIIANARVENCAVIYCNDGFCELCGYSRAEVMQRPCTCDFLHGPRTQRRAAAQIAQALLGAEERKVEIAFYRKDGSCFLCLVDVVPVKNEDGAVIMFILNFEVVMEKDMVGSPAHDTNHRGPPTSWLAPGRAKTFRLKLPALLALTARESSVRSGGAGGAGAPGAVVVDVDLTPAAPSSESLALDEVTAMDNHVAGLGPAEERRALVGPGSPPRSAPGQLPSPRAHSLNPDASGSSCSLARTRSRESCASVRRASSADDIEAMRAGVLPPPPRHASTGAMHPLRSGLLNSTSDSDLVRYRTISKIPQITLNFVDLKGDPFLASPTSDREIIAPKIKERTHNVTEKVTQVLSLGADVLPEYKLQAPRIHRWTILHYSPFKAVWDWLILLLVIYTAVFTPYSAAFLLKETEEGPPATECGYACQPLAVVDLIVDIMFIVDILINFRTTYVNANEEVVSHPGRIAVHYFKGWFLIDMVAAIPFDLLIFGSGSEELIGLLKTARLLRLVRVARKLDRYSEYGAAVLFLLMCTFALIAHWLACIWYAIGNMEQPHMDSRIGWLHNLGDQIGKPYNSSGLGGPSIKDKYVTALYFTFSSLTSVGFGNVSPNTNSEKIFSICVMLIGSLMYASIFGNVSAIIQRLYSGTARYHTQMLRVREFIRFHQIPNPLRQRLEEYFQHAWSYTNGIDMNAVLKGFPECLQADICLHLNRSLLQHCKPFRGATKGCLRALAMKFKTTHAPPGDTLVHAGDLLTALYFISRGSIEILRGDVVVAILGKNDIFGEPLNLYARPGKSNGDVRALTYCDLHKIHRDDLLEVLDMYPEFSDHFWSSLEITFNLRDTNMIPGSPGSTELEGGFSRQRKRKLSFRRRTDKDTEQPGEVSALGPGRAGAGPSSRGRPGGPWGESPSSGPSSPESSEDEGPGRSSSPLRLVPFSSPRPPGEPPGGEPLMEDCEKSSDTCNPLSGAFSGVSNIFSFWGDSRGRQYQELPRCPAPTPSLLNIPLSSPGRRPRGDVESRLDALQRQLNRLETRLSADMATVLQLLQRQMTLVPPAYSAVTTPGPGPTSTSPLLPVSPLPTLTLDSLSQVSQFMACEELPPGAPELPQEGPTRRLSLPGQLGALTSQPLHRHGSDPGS

This assay concerns the target human ether-à-go-go-related gene (hERG) potassium channel (human, UniProt Q12809). The experiment in a line: primary screen, population patch clamp on CHO cells stably expressing hERG; higher = less effect of the substance.
Regarding `O=C(c1ccco1)N1CCN(C(=O)C2CC(=O)N(c3ccccc3)C2)CC1` (stereo not shown), the “hERG current change (%, negative = inhibition) at 1uM” value came to -1.56%.
On to `CC1CCCCN1C(=O)CN1CCC(c2nc3ccc(Cl)cc3[nH]2)CC1` (stereo not shown), for which the “hERG current change (%, negative = inhibition) at 1uM” value is on record as 1.51%.
Turning to `Cl.c1ccc(C(OCCN2CCNCC2)c2ccccc2)cc1`, the “hERG current change (%, negative = inhibition) at 1uM” value is reported as 4.05%.
Turning to `C=CCn1c(SCC(=O)Nc2ccc(C(=O)OC(C)C)cc2)nnc1-c1cccs1`, the “hERG current change (%, negative = inhibition) at 1uM” value came out at 9.31%.
Regarding `COc1cccc(N2CCN(CC(=O)C34CC5CC(CC(C5)C3)C4)CC2)c1`, the “hERG current change (%, negative = inhibition) at 1uM” value is 14%.
For `CCN1CCN(C(=O)/C(=C/c2cccs2)NC(=O)c2ccc(C)c(C)c2)CC1` the value was -83.5%.
On to `CCCCc1cc(=O)oc2cc(C)cc(OCC(=O)NCc3ccncc3)c12`, for which the “hERG current change (%, negative = inhibition) at 1uM” value is on record as -73.8%.
For `CC(C(=O)NC(N)=O)N1C(=O)NC(c2ccccc2)(c2ccccc2)C1=O` (stereo not shown) the value was -0.156%; for `CCN1/C(=C(\O)c2ccccc2)C(=O)c2ccccc2S1(=O)=O`, 13.6%; for `Cc1cc(Cl)ccc1OCCCC(=O)N1CCN(C(=O)c2ccco2)CC1`, -59.1%.
For `Cc1cc(C)c(N2C(=O)C3C4CC(=O)C(c5ccccc54)C3C2=O)c(C)c1` (stereo not shown), the “hERG current change (%, negative = inhibition) at 1uM” value is reported as 3.35%.
For `Clc1ccc(-c2c[n+]3c(n2-c2ccccc2)SCC3)cc1.[Cl-]` the value was 3.68%.
`CCOC(=O)C1=C(C)NC(=S)N(C(C)=O)C1c1ccc(Cl)cc1` (stereo not shown): the “hERG current change (%, negative = inhibition) at 1uM” value is given as 9.38%.
The value for `Cc1ccc(/C=C2\SC(=S)N(CCCC(=O)Nc3ccccn3)C2=O)cc1` was 3.9%; that for `COc1ccc(Nc2nc(N3CCCC3)nc3ccccc23)c(OC)c1` was -7.36%; that for `CC(=O)Nc1ccc(SC[C@H](CC(C)C)N2CCN(CCc3ccccc3)CCC2=O)cc1` was -26.2%.
The value for `Cc1ccc(S(=O)(=O)N2CCCC2C(=O)Nn2cnnc2)cc1` (stereo not shown) was 11.7%; that for `O=C(N/C(=C/c1ccc(F)cc1)C(=O)N1CCCC1)c1ccccc1` was 25.3%.
In the case of `CCC(=O)O[C@]1(C(=O)CCl)[C@@H](C)C[C@H]2[C@@H]3CCC4=CC(=O)C=C[C@]4(C)[C@@]3(F)[C@@H](O)C[C@@]21C`, the “hERG current change (%, negative = inhibition) at 1uM” value turned out to be 18%.
The value for `O=C(Nc1ccnn1C1CCN(Cc2ccccc2F)CC1)C1CCCC1` was -6.15%.
The value for `COc1cccc(-c2c(-c3cc(OC)cc(OC)c3)n(C)c3ccc(-c4ccc5[nH]ccc5c4)cc23)c1` was 11.8%; that for `CN1CCN(C(=O)/C(=C\c2cccs2)NC(=O)c2ccccc2)CC1` was -78.3%; that for `COc1ccc(CCNC(=O)COC(=O)/C=C/c2cccs2)cc1OC` was 11.7%.
The value for `OCCC1CN(CC#Cc2ccccc2)CCN1C1CCCC1` (stereo not shown) was -7.79%; that for `COc1cccc(NC(=O)CN2CCN(S(=O)(=O)c3ccc(F)cc3)CC2)c1` was 4.16%; that for `CCOC(=O)c1c(CN2CCCCC2)n(C)c2cc(Br)c(OC)cc12` was 9.14%.
Turning to `COc1ccccc1C(=O)Nc1ccnn1C1CCN(Cc2ccccc2OCCO)CC1`, the “hERG current change (%, negative = inhibition) at 1uM” value was -79.5%.
As for `O=c1c2c(-c3cccs3)csc2ncn1-c1ccc(Br)cc1`, the “hERG current change (%, negative = inhibition) at 1uM” value is on record as -2.84%.
